A number with no mark means an inactive call. Records with an inconclusive call do not appear. Where a call stands in place of a potency, no number is given. Calls of active or inactive are those of the source. Unless noted, calls follow the shape of the dose curve; as a rule, active = well fitted curve in the direction sought with a large enough effect in the repeat runs; inconclusive = weak or mixed curves; inactive = no such curve, though single readings can be large; an effect the other way counts as inactive or inconclusive.
Tests used:
[1] = molecular target: Thyrotropin-releasing hormone receptor (Homo sapiens) (UniProt P34981); assay: qHTS assay to identify small molecule agonists of the thyrotropin-releasing hormone receptor (TRHR) signaling pathway (AID 1346891; calls by dose curve; also: potency is read from the fitted curve at half-maximal effect; as to activation: series mostly up to about 58 µM)
Thyrotropin-releasing hormone receptor (Homo sapiens), sequence (P34981 whole entry, looked up): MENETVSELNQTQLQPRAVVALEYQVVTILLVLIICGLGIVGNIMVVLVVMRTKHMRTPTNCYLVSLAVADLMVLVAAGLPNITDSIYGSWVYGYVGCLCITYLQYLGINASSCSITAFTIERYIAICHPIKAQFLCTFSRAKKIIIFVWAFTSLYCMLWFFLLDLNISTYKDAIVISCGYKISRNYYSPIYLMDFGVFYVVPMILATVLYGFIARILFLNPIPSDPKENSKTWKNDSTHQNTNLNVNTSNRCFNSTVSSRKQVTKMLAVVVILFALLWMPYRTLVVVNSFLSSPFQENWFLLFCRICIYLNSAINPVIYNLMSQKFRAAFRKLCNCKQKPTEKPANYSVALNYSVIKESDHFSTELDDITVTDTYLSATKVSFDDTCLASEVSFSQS
In short: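 Intracellular calcium rise, read as fluorescence every second for 3 min, served as the agonist signal in dye-loaded HEK293 cells expressing TRHR; each compound ran at 15 concentrations in triplicate.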

[2] = Human pregnane X receptor (PXR) small molecule agonists, qHTS cell viability counter screen (AID 1346977); also: nearly all actives have a fitted effect of over 50% in size
In short: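 PXR-Luc HepG2, 2,000 cells/well, 5% charcoal-stripped FBS; 5hr settle; cpd 24hr, 37C/5% CO2; CellTiter-Fluor at 23hr, read 1hr later (fluorescence).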

[3] = Caspase-3/7 induction in HepG2 cells by small molecules, qHTS assay (AID 1346978); also: nearly all actives have a fitted effect of over 15% in size
In short: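 Caspase-3/7 induction was measured by Caspase-Glo 3/7 luminescence (30 min, room temperature) after a 17 hr compound exposure of wild-type HepG2 cells seeded at 2,000 per well and pre-incubated 5 hr.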

[4] = Caspase-3/7 induction in CHO-K1 cells by small molecules, qHTS cell viability counter screen (AID 1346979); also: nearly all actives have a fitted effect of over 35% in size
In short: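 Cells (CHO-K1, wild type) are plated at 1,500 per well and incubated 5hr. Test compounds in DMSO are then pinned in, followed by 16hr at 37C and 5% CO2. Viability is read by CellTiter-Fluor fluorescence after 1hr.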

[5] = Caspase-3/7 induction in HepG2 cells by small molecules, qHTS cell viability counter screen (AID 1346981); also: series mostly up to about 92 µM; nearly all actives have a fitted effect of over 30% in size
In short: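 Steps: seed 2,000 HepG2 cells per well; incubate 5 hr at 37 C; pin-add compounds in DMSO; incubate 16 hr; add CellTiter-Fluor; after 1 hr at 37 C and 5% CO2, read fluorescence.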

[6] = molecular target: Nuclear receptor subfamily 1 group I member 2 (Homo sapiens) (UniProt O75469); assay: Human pregnane X receptor (PXR) small molecule agonists, qHTS assay (AID 1346982); also: nearly all actives have a fitted effect of over 35% in size; also: potency is read from the fitted curve at half-maximal effect
Nuclear receptor subfamily 1 group I member 2 (Homo sapiens), sequence (O75469 whole entry, looked up): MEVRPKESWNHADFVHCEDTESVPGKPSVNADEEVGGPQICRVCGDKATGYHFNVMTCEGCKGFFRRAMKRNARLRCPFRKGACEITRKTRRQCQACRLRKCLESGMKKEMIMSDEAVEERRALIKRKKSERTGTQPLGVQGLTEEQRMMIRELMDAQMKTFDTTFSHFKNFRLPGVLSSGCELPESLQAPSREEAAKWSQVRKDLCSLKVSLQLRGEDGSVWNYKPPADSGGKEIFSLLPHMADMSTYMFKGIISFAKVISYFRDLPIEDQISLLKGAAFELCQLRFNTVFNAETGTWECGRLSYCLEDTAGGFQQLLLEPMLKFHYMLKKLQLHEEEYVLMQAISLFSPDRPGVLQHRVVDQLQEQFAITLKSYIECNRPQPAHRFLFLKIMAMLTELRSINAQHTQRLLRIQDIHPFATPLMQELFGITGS
In short: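 Agonist mode qHTS: PXR-Luc HepG2 cells plated 5 hr before DMSO-dissolved compounds were pinned in, cultured 24 hr at 37 C, 5% CO2; ONE-Glo luminescence readout.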

[7] = molecular target: Cytochrome P450 2D6 (Homo sapiens) (UniProt P10635); assay: Cytochrome P450 Family 2 Subfamily D Member 6 (CYP2D6) small molecule antagonists: luciferase reporter qHTS assay (AID 1671196); also: nearly all actives have a fitted effect of over 50% in size; also: potency is read from the fitted curve at half-maximal effect; as to activity change, negative = inhibition: series mostly up to about 120 µM
Cytochrome P450 2D6 (Homo sapiens), sequence (P10635 whole entry, looked up): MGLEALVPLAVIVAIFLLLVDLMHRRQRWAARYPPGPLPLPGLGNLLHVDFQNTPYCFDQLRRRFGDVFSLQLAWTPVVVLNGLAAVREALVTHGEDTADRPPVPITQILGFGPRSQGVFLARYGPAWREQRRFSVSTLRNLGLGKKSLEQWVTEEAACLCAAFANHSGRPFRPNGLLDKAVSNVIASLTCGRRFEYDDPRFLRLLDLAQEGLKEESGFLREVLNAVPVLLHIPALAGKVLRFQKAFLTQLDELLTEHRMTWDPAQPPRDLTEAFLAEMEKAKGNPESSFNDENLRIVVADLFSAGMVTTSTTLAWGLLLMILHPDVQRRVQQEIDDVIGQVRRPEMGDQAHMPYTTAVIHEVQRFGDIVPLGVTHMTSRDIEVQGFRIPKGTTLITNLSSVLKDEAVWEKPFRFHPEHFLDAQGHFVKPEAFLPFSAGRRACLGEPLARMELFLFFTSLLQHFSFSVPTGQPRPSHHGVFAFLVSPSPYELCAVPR
In short: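 P450-Glo format: CYP2D6 converts a proluciferin substrate to luciferin in an NADPH-driven reaction lasting 1 h at room temperature. Light output, proportional to CYP2D6 activity, reflects interference by test chemicals.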

[8] = molecular target: Cytochrome P450 2C19 (Homo sapiens) (UniProt P33261); assay: Cytochrome P450 Family 2 Subfamily C Member 19 (CYP2C19) small molecule antagonists: luciferase reporter qHTS assay (AID 1671197); also: nearly all actives have a fitted effect of over 65% in size; also: potency is read from the fitted curve at half-maximal effect; as to activity change, negative = inhibition: series mostly up to about 120 µM
Cytochrome P450 2C19 (Homo sapiens), sequence (P33261 whole entry, looked up): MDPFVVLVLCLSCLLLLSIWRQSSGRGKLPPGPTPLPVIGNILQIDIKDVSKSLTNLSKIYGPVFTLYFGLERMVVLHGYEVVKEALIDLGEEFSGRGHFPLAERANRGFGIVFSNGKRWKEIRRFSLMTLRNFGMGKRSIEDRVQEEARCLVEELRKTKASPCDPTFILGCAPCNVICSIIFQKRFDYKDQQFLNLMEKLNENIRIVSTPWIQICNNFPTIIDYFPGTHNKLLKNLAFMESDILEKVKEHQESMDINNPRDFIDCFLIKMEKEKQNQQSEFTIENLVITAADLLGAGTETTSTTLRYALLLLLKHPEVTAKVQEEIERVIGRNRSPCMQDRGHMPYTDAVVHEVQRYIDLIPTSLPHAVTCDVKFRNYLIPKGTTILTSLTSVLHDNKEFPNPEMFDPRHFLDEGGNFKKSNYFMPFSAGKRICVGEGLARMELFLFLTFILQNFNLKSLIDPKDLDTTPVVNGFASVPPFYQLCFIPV
In short: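 Compounds were tested on CYP2C19 activity via proluciferin conversion to luciferin. The 37C, 1 h reaction followed NADPH addition; detection reagent stopped it.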

[9] = molecular target: Cytochrome P450 2C9 (Homo sapiens) (UniProt P11712); assay: Cytochrome P450 Family 2 Subfamily C Member 9 (CYP2C9) small molecule antagonists: luciferase reporter qHTS assay (AID 1671198); also: nearly all actives have a fitted effect of over 50% in size; also: potency is read from the fitted curve at half-maximal effect; as to activity change, negative = inhibition: series mostly up to about 120 µM
Cytochrome P450 2C9 (Homo sapiens), sequence (P11712 whole entry, looked up): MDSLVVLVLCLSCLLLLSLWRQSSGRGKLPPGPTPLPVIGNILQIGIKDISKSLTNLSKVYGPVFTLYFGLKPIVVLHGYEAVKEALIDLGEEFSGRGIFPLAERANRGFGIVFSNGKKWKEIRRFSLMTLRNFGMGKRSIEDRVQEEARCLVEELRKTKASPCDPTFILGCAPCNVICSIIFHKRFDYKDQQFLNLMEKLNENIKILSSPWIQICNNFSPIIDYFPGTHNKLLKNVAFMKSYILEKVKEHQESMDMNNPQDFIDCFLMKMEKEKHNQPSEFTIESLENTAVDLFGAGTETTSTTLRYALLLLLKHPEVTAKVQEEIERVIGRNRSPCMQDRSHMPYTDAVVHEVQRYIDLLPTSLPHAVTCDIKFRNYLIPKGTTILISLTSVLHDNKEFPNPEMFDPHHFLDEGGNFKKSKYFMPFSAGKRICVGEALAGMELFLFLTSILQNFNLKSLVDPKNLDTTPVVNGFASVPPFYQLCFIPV
In short: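 Enzyme-substrate mix preincubated with compound 10 min at room temperature; reaction started with NADPH regeneration solution, 1 h 37C. Luminescent luciferin product read after 20 min detection reagent.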

[10] = molecular target: Cytochrome P450 1A2 (Homo sapiens) (UniProt P05177); assay: Cytochrome P450 Family 1 Subfamily A Member 2 (CYP1A2) small molecule antagonists: luciferase reporter qHTS assay (AID 1671199); also: nearly all actives have a fitted effect of over 50% in size; also: potency is read from the fitted curve at half-maximal effect; as to activity change, negative = inhibition: series mostly up to about 120 µM
Cytochrome P450 1A2 (Homo sapiens), sequence (P05177 whole entry, looked up): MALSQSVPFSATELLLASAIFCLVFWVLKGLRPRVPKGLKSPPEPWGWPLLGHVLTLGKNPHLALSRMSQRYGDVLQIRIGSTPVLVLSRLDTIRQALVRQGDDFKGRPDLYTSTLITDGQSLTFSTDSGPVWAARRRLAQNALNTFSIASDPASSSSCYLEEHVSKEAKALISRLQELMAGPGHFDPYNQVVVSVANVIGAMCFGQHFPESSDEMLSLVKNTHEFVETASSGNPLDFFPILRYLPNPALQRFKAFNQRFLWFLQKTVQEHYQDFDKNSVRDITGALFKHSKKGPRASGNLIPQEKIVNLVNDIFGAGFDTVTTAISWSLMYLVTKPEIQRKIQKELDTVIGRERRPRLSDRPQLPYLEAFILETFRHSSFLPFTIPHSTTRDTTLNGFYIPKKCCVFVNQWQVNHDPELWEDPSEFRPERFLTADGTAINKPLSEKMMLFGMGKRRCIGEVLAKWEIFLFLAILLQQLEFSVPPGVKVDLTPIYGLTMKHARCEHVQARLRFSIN
In short: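 Inhibition of CYP1A2 conversion of proluciferin to luciferin, detected by luminescence. Reaction run 1 h at room temperature with NADPH regeneration after brief compound preincubation.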

[11] = molecular target: Voltage-gated inwardly rectifying potassium channel KCNH2 (Homo sapiens) (UniProt Q12809); assay: Human Ether-a-go-go-Related Gene (hERG) channel small molecule antagonists: fluorescence cell-based qHTS assay (AID 1671200); also: nearly all actives have a fitted effect of over 50% in size; also: potency is read from the fitted curve at half-maximal effect;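 as to activity change, negative = inhibition: hERG-expressing U2OS cells given a thallium stimulus after FluxOR II dye loading; series mostly up to about 77 µM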
Voltage-gated inwardly rectifying potassium channel KCNH2 (Homo sapiens), sequence (Q12809 whole entry, looked up): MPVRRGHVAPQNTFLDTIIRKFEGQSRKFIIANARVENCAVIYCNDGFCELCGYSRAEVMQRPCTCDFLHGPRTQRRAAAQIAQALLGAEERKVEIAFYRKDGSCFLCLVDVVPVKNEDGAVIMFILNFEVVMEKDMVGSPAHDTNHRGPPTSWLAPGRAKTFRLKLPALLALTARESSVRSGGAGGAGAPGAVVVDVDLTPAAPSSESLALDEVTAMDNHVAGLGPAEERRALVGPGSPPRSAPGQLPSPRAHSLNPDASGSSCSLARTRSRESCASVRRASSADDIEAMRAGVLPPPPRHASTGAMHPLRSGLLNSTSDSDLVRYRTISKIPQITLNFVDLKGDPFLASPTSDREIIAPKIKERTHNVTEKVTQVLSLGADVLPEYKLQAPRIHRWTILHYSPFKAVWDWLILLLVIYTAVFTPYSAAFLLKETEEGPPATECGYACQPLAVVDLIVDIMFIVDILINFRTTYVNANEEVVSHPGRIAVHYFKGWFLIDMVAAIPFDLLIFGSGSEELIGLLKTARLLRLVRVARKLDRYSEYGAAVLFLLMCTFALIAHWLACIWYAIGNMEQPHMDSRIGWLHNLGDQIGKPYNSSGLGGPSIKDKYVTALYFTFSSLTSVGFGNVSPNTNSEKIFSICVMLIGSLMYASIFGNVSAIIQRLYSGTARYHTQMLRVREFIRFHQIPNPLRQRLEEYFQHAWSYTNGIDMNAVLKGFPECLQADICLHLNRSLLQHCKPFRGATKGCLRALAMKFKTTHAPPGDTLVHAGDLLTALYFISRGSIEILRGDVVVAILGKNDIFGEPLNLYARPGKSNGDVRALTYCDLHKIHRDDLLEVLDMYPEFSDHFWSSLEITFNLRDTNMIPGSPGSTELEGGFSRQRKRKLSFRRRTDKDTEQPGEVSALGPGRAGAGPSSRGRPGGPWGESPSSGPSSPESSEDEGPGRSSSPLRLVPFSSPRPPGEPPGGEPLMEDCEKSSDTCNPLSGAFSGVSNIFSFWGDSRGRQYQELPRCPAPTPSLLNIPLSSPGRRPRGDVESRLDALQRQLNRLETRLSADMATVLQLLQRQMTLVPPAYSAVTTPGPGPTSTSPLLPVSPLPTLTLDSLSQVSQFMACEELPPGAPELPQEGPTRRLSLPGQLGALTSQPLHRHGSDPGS
In short: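 Channel function was assessed by thallium flux. Cells seeded the previous day and kept at 37 C took up FluxOR II dye over 1 h in the dark at room temperature, then sat another 10 min before stimulation.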

[12] = molecular target: Cytochrome P450 3A4 (Homo sapiens) (UniProt P08684); assay: Cytochrome P450 Family 3 Subfamily A Member 4 (CYP3A4) small molecule antagonists: luciferase reporter qHTS assay (AID 1671201); also: nearly all actives have a fitted effect of over 50% in size; also: potency is read from the fitted curve at half-maximal effect; as to activity change, negative = inhibition: series mostly up to about 120 µM
Cytochrome P450 3A4 (Homo sapiens), sequence (P08684 whole entry, looked up): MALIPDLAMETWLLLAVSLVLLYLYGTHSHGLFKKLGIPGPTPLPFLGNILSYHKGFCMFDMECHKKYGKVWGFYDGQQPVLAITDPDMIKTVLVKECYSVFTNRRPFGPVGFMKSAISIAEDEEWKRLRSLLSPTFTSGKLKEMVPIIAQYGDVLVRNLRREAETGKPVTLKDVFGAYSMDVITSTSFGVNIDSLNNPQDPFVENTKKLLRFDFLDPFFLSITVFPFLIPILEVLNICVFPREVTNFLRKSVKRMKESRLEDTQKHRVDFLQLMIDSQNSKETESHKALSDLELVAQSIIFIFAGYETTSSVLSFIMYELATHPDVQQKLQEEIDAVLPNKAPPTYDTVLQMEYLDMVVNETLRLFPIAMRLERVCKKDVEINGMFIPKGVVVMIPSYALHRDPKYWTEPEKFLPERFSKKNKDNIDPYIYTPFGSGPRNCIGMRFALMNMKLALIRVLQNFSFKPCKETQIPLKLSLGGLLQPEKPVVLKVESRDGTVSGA
In short: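 Compounds in DMSO were pin-transferred onto CYP3A4 enzyme-substrate mix and held 10 min at room temperature. NADPH regenerating solution started the reaction for 1 h; luciferin detection reagent stopped it, and luminescence was read after 20 min.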

[13] = Caspase-3/7 induction in CHO-K1 cells by small molecules, qHTS assay (AID 1346980); also: nearly all actives have a fitted effect of over 15% in size
In short: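 Luminescent Caspase-Glo 3/7 read (30min, room temperature) quantified apoptosis induction. Cells were wild-type CHO-K1, treated with compound for 17hr at 37 C and 5% CO2.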

[14] = molecular target: Nuclear receptor subfamily 1 group I member 2 (Rattus norvegicus) (UniProt Q9R1A7); assay: Rat pregnane X receptor (rPXR) activation by small molecules, qHTS assay (AID 1346983); details: rPXR luciferase reporter cells, One-Glo luminescence, 24 h; max activation: active compounds read high; also: nearly all actives have a fitted effect of over 20% in size
Nuclear receptor subfamily 1 group I member 2 (Rattus norvegicus), sequence (Q9R1A7 whole entry, looked up): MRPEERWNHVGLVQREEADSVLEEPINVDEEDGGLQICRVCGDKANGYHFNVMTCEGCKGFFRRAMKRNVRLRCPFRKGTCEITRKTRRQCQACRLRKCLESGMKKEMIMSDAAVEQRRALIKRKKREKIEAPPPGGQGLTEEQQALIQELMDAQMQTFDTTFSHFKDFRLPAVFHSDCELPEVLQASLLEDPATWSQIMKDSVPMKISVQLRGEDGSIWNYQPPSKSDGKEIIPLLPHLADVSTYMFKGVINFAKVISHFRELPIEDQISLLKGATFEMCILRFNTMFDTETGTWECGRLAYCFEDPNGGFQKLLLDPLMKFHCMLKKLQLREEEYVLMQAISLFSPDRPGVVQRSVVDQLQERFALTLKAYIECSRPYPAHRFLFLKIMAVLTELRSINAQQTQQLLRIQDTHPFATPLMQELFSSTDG
In short: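 Luminescent readout (One-Glo luciferase, 30 min room temperature) followed 24 hr compound treatment at 37 C of rPXR cells plated 2,000 per well and preincubated 5hr; qHTS format with compounds delivered in DMSO.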

[15] = molecular target: Nuclear receptor subfamily 1 group I member 2 (Homo sapiens) (UniProt O75469); assay: CYP3A4 induction through human pregnane X receptor (PXR) by small molecules, qHTS assay (AID 1346984); also: nearly all actives have a fitted effect of over 40% in size
In short: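 Steps: seed DPX-2 cells, 5 hr at 37C; pin-transfer compounds; 24 hr at 37C; add Luciferin-IPA (3uM final), 3 hr at 37C; add One-Glo, 30 min RT; read luminescence.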

[16] = molecular target: Nuclear receptor subfamily 1 group I member 2 (Homo sapiens) (UniProt O75469); assay: Human pregnane X receptor (PXR) activation by small molecules, qHTS assay (AID 1346985); also: nearly all actives have a fitted effect of over 40% in size
In short: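 DPX-2 cells (HepG2 co-transfected with a PXR response element and a CYP3A4-promoter luciferase construct) were seeded at 2,000 per well, rested 5 hr at 37C, then exposed to DMSO-dissolved compounds for 24 hr. Activation was read as luciferase luminescence.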

Clc1cccc(-c2cc(Cl)cc(Cl)c2)c1
Potency [1]: inactive
Potency [2]: inactive
Potency [3]: inactive
Potency [4]: inactive
Potency [5]: inactive
Potency [6]: 59 µM (active)
Potency [7]: inactive
Potency [8]: 30.6 µM (active)
Potency [9]: 38.5 µM (active)
Potency [10]: 21.7 µM (active)
Potency [11]: inactive
Potency [12]: inactive

CCOc1ccc(NC(N)=O)cc1
Potency [1]: inactive
Potency [2]: inactive
Potency [3]: inactive
outcome [13]: inactive
Potency [5]: inactive
Potency [6]: inactive
Potency [7]: inactive
Potency [8]: inactive
Potency [9]: inactive
Potency [10]: 35.6 µM (active)
Potency [12]: inactive

CN(C)CCOc1ccccc1Cc1ccccc1
Potency [1]: inactive
Potency [2]: inactive
Potency [3]: inactive
Potency [4]: inactive
Potency [5]: inactive
Potency [6]: inactive
Potency [7]: inactive
Potency [9]: inactive
Potency [11]: 7.56 µM (active)
Potency [12]: inactive

CCCOc1ccc2c(c1)CC[C@@H]1[C@@H]2CC[C@]2(C)C(OC)CC[C@@H]12 (some centres undefined)
Potency [1]: inactive
Potency [2]: inactive
Potency [3]: inactive
outcome [13]: inactive
Potency [5]: inactive
Potency [6]: inactive
Potency [7]: 15.5 µM (active)
Potency [9]: 34.7 µM (active)
Potency [11]: inactive
Potency [12]: inactive

CO[C@@]1(NC(=O)CSCC#N)C(=O)N2C(C(=O)O)=C(CSc3nnnn3C)CS[C@@H]21
Potency [1]: inactive
Potency [2]: inactive
Potency [3]: inactive
Potency [4]: inactive
Potency [5]: inactive
Potency [6]: inactive
max activation [14]: -3.26%
Potency [15]: inactive
Potency [16]: inactive
Potency [7]: inactive
Potency [8]: inactive
Potency [10]: 24.5 µM (active)
Potency [11]: inactive
Potency [12]: inactive

CC(=O)Nc1ccc(C)c(Cl)c1
Potency [1]: inactive
Potency [2]: inactive
Potency [3]: inactive
Potency [4]: inactive
Potency [5]: inactive
Potency [7]: inactive
Potency [8]: 22.4 µM (active)
Potency [9]: inactive
Potency [10]: 8.94 µM (active)
Potency [11]: inactive
Potency [12]: 39.9 µM (active)

CN1CCN(c2c(F)cc3c(=O)c(C(=O)O)cn4c3c2SCC4)CC1
Potency [1]: inactive
Potency [2]: inactive
Potency [3]: inactive
Potency [4]: inactive
Potency [5]: inactive
Potency [6]: inactive
max activation [14]: -4.92%
Potency [15]: inactive
Potency [16]: inactive
Potency [8]: inactive
Potency [10]: inactive

O=C1CCC(C2CCCCC2)CC1
Potency [1]: inactive
Potency [2]: inactive
Potency [3]: inactive
Potency [4]: inactive
Potency [5]: inactive
Potency [7]: inactive
Potency [11]: inactive

Cc1nc(-c2ccccn2)ncc1C(=O)Nn1cc(C)c2cc(F)ccc21
Potency [1]: inactive
Potency [2]: inactive
Potency [3]: inactive
Potency [5]: inactive
Potency [6]: 4.86 µM (active)
Potency [7]: 44.8 µM (active)
Potency [8]: 56.4 µM (active)
Potency [9]: 1.59 µM (active)
Potency [10]: 31.7 µM (active)
Potency [12]: 7.96 µM (active)

NNS(=O)(=O)c1ccc(Oc2ccc(S(=O)(=O)NN)cc2)cc1
Potency [1]: inactive
Potency [2]: inactive
Potency [3]: inactive
Potency [4]: inactive
Potency [5]: inactive
Potency [7]: inactive
Potency [8]: 10 µM (active)
Potency [9]: 5.03 µM (active)
Potency [10]: inactive
Potency [11]: inactive
Potency [12]: inactive

O=C1N(c2ccccc2)c2ccccc2C1(Cc1ccncc1)Cc1ccncc1
Potency [1]: inactive
Potency [2]: inactive
Potency [3]: inactive
outcome [13]: inactive
Potency [6]: inactive
Potency [7]: 30.9 µM (active)
Potency [8]: 2.45 µM (active)
Potency [9]: 3.47 µM (active)
Potency [10]: inactive
Potency [11]: inactive

OCCN(CCO)c1ccccc1
Potency [1]: inactive
Potency [2]: inactive
Potency [3]: inactive
outcome [13]: inactive
Potency [5]: inactive
Potency [6]: inactive
Potency [7]: inactive
Potency [11]: inactive
Potency [12]: inactive

O=c1oc2c(O)c(O)cc3c(=O)oc4c(O)c(O)cc1c4c23
activation [1]: 0.184% [at 11.8 µM]
activity change, negative = cytotoxicity [2]: 4.42% [at 19 µM]
caspase activation [3]: 0.0819% [at 19 µM]
caspase-3/7 activation [13]: 0.998% [at 19 µM]
activity change, negative = cytotoxicity [5]: 1.61% [at 19 µM]
activation [6]: -29.4% [at 19 µM]
activity change, negative = inhibition [7]: -16.4% [at 23.6 µM]
activity change, negative = inhibition [8]: 0.227% [at 23.6 µM]
Potency [9]: inactive
Potency [10]: inactive
activity change, negative = inhibition [11]: 6.87% [at 15.8 µM]
activity change, negative = inhibition [12]: 6.71% [at 23.6 µM]

O=C1C=CC(=O)O1
Potency [1]: inactive
Potency [2]: inactive
Potency [3]: inactive
Potency [4]: inactive
Potency [5]: inactive
Potency [6]: inactive
Potency [8]: inactive
Potency [9]: inactive
Potency [11]: inactive
Potency [12]: inactive

O=C(CC(=O)C(F)(F)F)c1ccccc1
Potency [1]: 39.5 µM (active)
Potency [2]: inactive
Potency [3]: inactive
Potency [5]: inactive
Potency [6]: 55.3 µM (active)
Potency [8]: 36.1 µM (active)
Potency [9]: 32.2 µM (active)
Potency [11]: inactive
Potency [12]: inactive

CCOc1ccc(OCC)c(Cl)c1
Potency [1]: inactive
Potency [2]: inactive
Potency [3]: inactive
outcome [13]: inactive
Potency [5]: inactive
Potency [6]: inactive
Potency [7]: inactive
Potency [8]: inactive
Potency [9]: inactive
Potency [10]: 25.2 µM (active)
Potency [11]: inactive
Potency [12]: inactive

CC1=C(CC(=O)O)c2cc(F)ccc2/C1=C\c1ccc(S(C)(=O)=O)cc1
Potency [1]: inactive
Potency [2]: inactive
Potency [3]: inactive
outcome [13]: inactive
Potency [5]: inactive
Potency [6]: inactive
Potency [8]: inactive
Potency [10]: 17.4 µM (active)
Potency [11]: inactive
Potency [12]: inactive

C[C@@H]1CN(c2c(F)c(F)c3c(=O)c(C(=O)O)cn(C4CC4)c3c2F)C[C@H](C)N1
activation [1]: 0.0488% [at 11.8 µM]
activity change, negative = cytotoxicity [2]: 6.01% [at 19 µM]
activity change, negative = cytotoxicity [4]: 0.544% [at 19 µM]
caspase-3/7 activation [13]: 0.203% [at 19 µM]
activity change, negative = cytotoxicity [5]: 0.129% [at 19 µM]
activation [6]: -4.26% [at 19 µM]
max activation [14]: -2.98%
Potency [15]: inactive
Potency [16]: inactive
activity change, negative = inhibition [7]: -28.8% [at 23.6 µM]
activity change, negative = inhibition [8]: 5.04% [at 23.6 µM]
Potency [9]: inactive
Potency [10]: inactive
activity change, negative = inhibition [11]: 7.01% [at 15.8 µM]
activity change, negative = inhibition [12]: 9.32% [at 23.6 µM]

FC(F)(F)c1ccccc1
Potency [1]: inactive
Potency [2]: inactive
Potency [3]: inactive
Potency [4]: inactive
Potency [5]: inactive
Potency [6]: inactive
Potency [7]: inactive
Potency [8]: inactive
Potency [9]: inactive
Potency [10]: inactive
Potency [11]: inactive
Potency [12]: inactive

CCN(CC)CCNC(=O)COc1ccc(Cl)cc1
Potency [1]: inactive
Potency [2]: inactive
Potency [4]: inactive
outcome [13]: inactive
Potency [5]: inactive
Potency [6]: inactive
max activation [14]: -3.06%
Potency [15]: inactive
Potency [16]: inactive
Potency [7]: 12.3 µM (active)
Potency [8]: inactive
Potency [9]: inactive
Potency [11]: 13.4 µM (active)

Source: PubChem BioAssay (Tox21)
